A selection: hits, their analogues and other compounds. The true share with any hit is near 2.2%.
Pin1 inh: human Pin1 inhibition; Potency, µM (series often up to 115 µM), inactives show at the top dose activity, negative = inhibition, hits mostly inhibitors; hit rate 0.009% among 390,000; AID 504891; Pin1 FP peptide displacement, HiFluor488, 10 min; active = well fitted inhibition curve with a large enough effect in the polarisation, with a control signal flat, not every such curve was filed as active; inconclusive = small, poorly fitted or top-dose-only effect, or effect the other way, or a change in a side signal; inactive = no such curve, though single readings can be large or run the other way; the % refers to the polarisation; note: % is set by controls: 0 for no effect and ±100 for the full control effect
Target sequence (Q13526 whole entry, looked up): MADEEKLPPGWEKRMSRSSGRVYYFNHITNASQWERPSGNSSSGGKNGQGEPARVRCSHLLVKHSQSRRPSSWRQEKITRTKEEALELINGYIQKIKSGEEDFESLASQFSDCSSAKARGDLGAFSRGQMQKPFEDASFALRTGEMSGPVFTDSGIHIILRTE
Nrf2 block: Nrf2 pathway inhibition; hit rate 2.1% among 360,000; Potency, µM (highest dose often 46 µM), without a hit: top-dose activity change, negative = inhibition, actives largely listed as inhibitors; A549 ARE-Fluc reporter, luciferase luminescence, 18-24 h; note: % is set by controls: 0 for no effect and ±100 for the full control effect; nearly all actives have a fitted effect of over 60% in size
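In this cell-based qHTS, ARE-driven firefly luciferase in A549 cells reports Nrf2 activity; the luminescent signal after BugLite lysis is the measured value, with a prior CellTiter-Fluor read for cell health.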
Nrf2 activator: activators of Nrf2 (ARE) signaling | AREc32 ARE-luciferase reporter (MCF7-derived line), luminescence, 24 h | Potency, µM (titrated, usually from 46.1 µM), without a hit: top-dose activation, usual class: activators | hit rate 0.31% among 410,000 | AID 624171; note: % of control where 0% means no effect; nearly all actives have a fitted effect of over 65% in size
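Nrf2 activation is followed as ARE-luciferase induction in the AREc32 line after one day of compound treatment; luminescence is read with Steady-Glo.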
A549 viability: counter-screen for Nrf2 inhibitors: cytotoxicity in A549 cells. hit rate 0.16% among 390,000. A549 ARE-Fluc cells, CellTiter-Fluor viability, 18-24 h. Potency, µM (top dose mostly 46 µM), inactives show at the top dose activity change, negative = cytotoxicity, actives largely listed as inhibitors; note: % is set by controls: 0 for no effect and ±100 for the full control effect
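Cytotoxicity counterscreen: CellTiter-Fluor fluorescence was measured in A549 ARE_Fluc cells after 18-24 h of compound exposure in a concentration series. The subsequent BugLite luminescent read reports ARE-luciferase activity.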
The depositor's hits bear a star. Unless noted, calls come from the whole dose curve; as a rule, active = well fitted curve in the direction sought with a large enough effect; inconclusive = small, poorly fitted or top-dose-only effect, or another doubt; inactive = no such curve, though single readings can be large; an effect the other way counts as inactive or inconclusive. Potency is the fitted concentration of half-maximal effect.

For CC(C)CC(N)c1cn([C@@H](CCC(=O)O)C(=O)N2CCNCC2)nn1 (stereo not given in full) the results were Pin1 inh 2%, Nrf2 block 5%, Nrf2 activator -1% and A549 viability -13%.
CC(C)(C)C(=O)NC(=S)NNC(=O)C(c1ccccc1)c1ccccc1 was read as Pin1 inh -2%, Nrf2 block 21µM*, Nrf2 activator -1% and A549 viability -26%.
Screening Cc1ccc(C2=C(c3ccc([N+](=O)[O-])cc3)C(=O)OC2)cc1C returned Pin1 inh inconclusive, Nrf2 block 23µM*, Nrf2 activator 3% and A549 viability -17%.
For Cc1cccc(C)c1NC(=O)CN1CCN(C(=O)CN2C(=O)NC3(CCCCC3C)C2=O)CC1 (stereo not given) the results were Pin1 inh -2%, Nrf2 block -18%, Nrf2 activator 0% and A549 viability 17%.
Screening CCN1C(=O)c2ccccc2S(=O)c2ccc(C(=O)N3CCN(c4cccc(C)c4)C(C)C3)cc21 (stereo not given) returned Pin1 inh -5%, Nrf2 block 16µM*, Nrf2 activator 1% and A549 viability -29%.
CCCCn1nc(NC(=O)c2cccs2)c2cc3cc(OC)ccc3nc21 was read as Pin1 inh 3%, Nrf2 activator 7% and A549 viability -7%.
`O=C(Nc1ccc2c(c1)OCCO2)c1ccccn1` gave Pin1 inh 1%, Nrf2 block inconclusive, Nrf2 activator 0% and A549 viability -5%.
Screening CCCC[C@H]1CCCO[C@@](C(=O)NCc2ccccn2)(C(F)(F)F)C1 returned Pin1 inh 1%, Nrf2 block 14% and A549 viability 5%.
For Fc1ccc(NCc2ccccc2-c2nnc(-c3ccccc3Cl)o2)cc1Cl the results were Pin1 inh -6%, Nrf2 block inconclusive, Nrf2 activator 17% and A549 viability 0%.
`COc1ccccc1NC(=O)c1cnc(SCC(=O)NCCc2ccccc2)n(C)c1=O` gave Pin1 inh 39%, Nrf2 block 7%, Nrf2 activator 4.5µM* and A549 viability -4%.
`Cc1cc2c(cc1C)N(C(=O)CCl)CCN2C(=O)CCl` gave Pin1 inh -21%, Nrf2 block inconclusive, Nrf2 activator 11µM* and A549 viability -5%.
Screening COc1ccc(CNC(=O)Cn2nc(C(F)(F)F)c(Br)c2C)cc1 returned Pin1 inh -1%, Nrf2 block 13%, Nrf2 activator -1% and A549 viability 3%.
O=C1CCC2=C1C(c1ccccc1Cl)N=C(Nc1nc3ccccc3o1)N2 (stereo not given) was read as Pin1 inh 5%, Nrf2 block 18% and A549 viability 2%.
For O=c1cc(C(F)(F)F)[nH]c2ccc(C(F)(F)F)cc12 the results were Pin1 inh -3%, Nrf2 block 21µM*, Nrf2 activator 8% and A549 viability inconclusive.
COc1ccc(CNC(=O)Cn2nc(C)c3c(C)n(-c4ccccc4)nc3c2=O)cc1OC was read as Pin1 inh -1%, Nrf2 activator 0% and A549 viability 1%.
`COc1ccc(NC(=O)c2ccc([N+](=O)[O-])s2)c([N+](=O)[O-])c1` gave Pin1 inh 4%, Nrf2 block 3%, Nrf2 activator 10µM* and A549 viability -19%.
`O=C(Nc1cccc2cccnc12)c1ccc(F)cc1` gave Pin1 inh 1%, Nrf2 block inconclusive, Nrf2 activator 13µM* and A549 viability 1%.
Screening Nc1nc(NCc2ccc(Cl)cc2Cl)c2[nH]cnc2n1 returned Pin1 inh 7%, Nrf2 block 12% and A549 viability 7%.
Screening Cc1ccc(SCc2nc(-c3ccc(C(=O)NCC(C)c4ccccc4)cc3)oc2C)cc1 (stereo not given) returned Pin1 inh inconclusive, Nrf2 block 9.2µM*, Nrf2 activator 4% and A549 viability 8%.
For COc1cc(NC(=O)c2cc3c(=O)oc4ccc(C)cc4c3s2)cc(OC)c1OC the results were Pin1 inh -1%, Nrf2 block 4%, Nrf2 activator -1% and A549 viability -3%.
Screening Cc1ccc(CN(C(=O)c2ccc(OCC(C)C)cc2)c2ccccn2)o1 returned Pin1 inh -4%, Nrf2 block 19%, Nrf2 activator 6% and A549 viability 9%.
Screening CCOC(=O)c1ccc(NC(=O)C(C)N(c2ccc(OCC)cc2)S(C)(=O)=O)cc1 (stereo not given) returned Pin1 inh 0%, Nrf2 block 9%, Nrf2 activator 0% and A549 viability 0%.
Cc1ccc(-n2c(SCc3nc(-c4ccc(Cl)cc4)no3)nnc2-c2ccncc2)cc1 was read as Pin1 inh 13%, Nrf2 block 23µM*, Nrf2 activator 5% and A549 viability -24%.
For CCc1ccccc1NC(=O)C(=O)NCCCN1CCOCC1 the results were Pin1 inh -1%, Nrf2 block 1%, Nrf2 activator -1% and A549 viability -4%.
Cc1nn(Cc2ccc(Cl)cc2Cl)c(C)c1NC(=O)c1nn(C)cc1Cl was read as Pin1 inh -1%, Nrf2 activator 0% and A549 viability 1%.
Screening COc1cc(NC(=O)c2ccc([N+](=O)[O-])o2)ccc1NC(=O)c1cccs1 returned Pin1 inh -4%, Nrf2 block 6%, Nrf2 activator 11µM* and A549 viability 23µM*.
Screening Cc1cc(NC(=O)c2ccc3c(c2)OCCO3)cc(-c2nc3ccccc3o2)c1O returned Pin1 inh -1%, Nrf2 block inconclusive, Nrf2 activator -1% and A549 viability -8%.
COc1ccc(OC2C(=O)N(Cc3ccc4c(c3)OCO4)C2c2cccs2)cc1 (stereo not given) was read as Pin1 inh -1%, Nrf2 block 13µM*, Nrf2 activator 2% and A549 viability -26%.
`O=C(COc1ccccc1)N/N=C/c1ccc([N+](=O)[O-])o1` gave Pin1 inh -15%, Nrf2 block 13µM*, Nrf2 activator 10% and A549 viability inconclusive.
Screening CN(C(=O)CSc1nc2ccc(NC(=O)c3cccc(F)c3)cc2s1)c1ccccc1 returned Pin1 inh 9%, Nrf2 block 21µM*, Nrf2 activator 0% and A549 viability -7%.
`CC(C)(C)c1ccc(C(=O)NCC(=O)OC(C(=O)Nc2cc(C(F)(F)F)ccc2Cl)c2ccccc2)cc1` (stereo not given) gave Pin1 inh 0%, Nrf2 block inconclusive and A549 viability 1%.
Screening O=C(c1cc(-c2ccc(Br)cc2)n[nH]1)N1CCN(C(=O)c2ccccc2Br)CC1 returned Pin1 inh 4%, Nrf2 block 26µM*, Nrf2 activator 6% and A549 viability -14%.
`O=C(COc1ccccc1)N1CCN(c2ncccn2)CC1` gave Pin1 inh 6%, Nrf2 block -2%, Nrf2 activator 1% and A549 viability 0%.
`COc1cc(NC(=O)CN2C(=O)CN(C)C2=O)c(C)cc1[N+](=O)[O-]` gave Pin1 inh -5%, Nrf2 block -7%, Nrf2 activator 0% and A549 viability -1%.
